Source: PubChem BioAssay

Test: probe aNog binding to arrayed compounds – biochemical, biotinylated probe, 635/667 nm fluorescence, primary screen (AID 1115);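 note: probe is biotinylated aNog protein used at 0.15 µg/mL for 1 h at 4 C; z-score combines 667 nm fluorescence of each spot with its signal to noise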
Conditions: small-molecule microarray, higher = more signal

**Q.** For `O=C1C2C=CC(C(O)Cc3ccccc3)N(Nc3ccc([N+](=O)[O-])cc3)C2C(=O)N1c1ccccc1` (stereo unspecified), which composite z-score is on record?
**A.** 0.905

**Q.** Which composite z-score does the source give for `CC(C)C[C@@H]1NC(=O)[C@H](CC(C)C)NC(=O)[C@@]23C(=O)N[C@@H](Cc4ccccc4)C2[C@H](C)[C@@]2(C)O[C@H]2C3/C=C/CC/C=C/CNC1=O` (stereo partly specified) here?
**A.** -0.261

**Q.** Which composite z-score does the source give for `COC(=O)[C@@]1(Cc2ccccc2CN=[N+]=[N-])N=C(c2ccc(OCCCO)cc2)O[C@H]1c1ccccc1N=[N+]=[N-]` here?
**A.** 2.32

**Q.** With `CCOC(=O)C[C@H]1[C@H](OC(=O)Cc2ccc3c(c2)OCO3)[C@@H](NC(=O)c2ccc3ccccc3c2)c2cc(OCCCO)ccc2N1C(=O)Cc1ccc(OC)cc1` as the compound, how does the composite z-score read?
**A.** -0.568

**Q.** Which composite z-score does the source give for `C[N+](C)(C)CCCCNC(=O)[C@H]1C[C@H]2C(=O)NCC(=O)N2[C@H]1c1cccc(OCCO)c1` here?
**A.** -0.178

**Q.** For `C=C(/C(=C/C[C@@H](OC(=O)c1ccncc1)c1ccc(CO)o1)c1cnc2ccccc2c1)C(C)C`, which composite z-score is on record?
**A.** 0.221

**Q.** Which composite z-score does the source give for `CCCNC(=O)[C@@]1(Sc2ccc(C)cc2)CC(=O)N(Cc2ccccc2Cl)[C@@H]1c1ccc(CO)cc1` here?
**A.** 0.0021

**Q.** For `COC(=O)Cn1c(C(=O)N2CCCC2)cc2c1C[C@H]1CN(C(=O)c3ccccc3)[C@@](Cc3ccccc3)(C(=O)OC)[C@@H]21`, which composite z-score is on record?
**A.** -0.374

**Q.** With `NC(=O)NCC#Cc1ccc2c(c1)[C@]1(C(=O)N2)[C@H](C(=O)N2CCCCCCC2)[C@H]2C(=O)O[C@H](c3ccccc3)[C@H](c3ccccc3)N2[C@@H]1c1ccccc1OCCO` as the compound, how does the composite z-score read?
**A.** 2.29

**Q.** With `Cc1ccc(S[C@]2(C(=O)NCCCN(C)C)CC(=O)N(C3CCCCC3)[C@@H]2c2ccc(CO)cc2I)cc1` as the compound, how does the composite z-score read?
**A.** 0.134

**Q.** Which composite z-score does the source give for `CCN1C(C)=C(C(=O)OC)[C@@H](c2ccccc2)N2C(=O)[C@@]3(C(=O)OC)O[C@@]12[C@@H]1C(=O)N(C)C(=O)[C@@H]13` here?
**A.** 0.372

**Q.** For `CO[C@H]1COC(=O)[C@H](C)NC(=O)CC=C[C@@H](C)[C@H](NS(=O)(=O)c2ccc(C)cc2)COC(=O)CC=C[C@@H]1C`, which composite z-score is on record?
**A.** -0.12

**Q.** With `Cc1ccc(S(=O)(=O)N[C@H]2COC(=O)CC=C[C@H](C)COC(=O)N[C@@H](C)C(=O)CC=C[C@@H]2C)cc1` as the compound, how does the composite z-score read?
**A.** -0.345

**Q.** Which composite z-score does the source give for `CN1C2C=C(c3ccc(CO)cc3)C(C3C(=O)N(C(N)=O)C(=O)C32)C1c1cccs1` (stereo unspecified) here?
**A.** 0.408

**Q.** With `CCCC=C(CCC)[C@@H](NS(=O)(=O)c1ccc(C(F)(F)F)cc1)c1ccc(-c2ccccc2)cc1` as the compound, how does the composite z-score read?
**A.** 0.157

**Q.** With `CO[C@H]1COC(=O)[C@@H](C)NC(=O)CC=C[C@@H](C)[C@H](OC)COC(=O)CC=C[C@@H]1C` as the compound, how does the composite z-score read?
**A.** -0.559

**Q.** Which composite z-score does the source give for `C=CCC(OC(C)=O)[C@@H]1[C@@H](N(Cc2cc3ccccc3o2)C(=O)Cc2ccc(F)cc2)c2cc(OCCCO)ccc2N1C(=O)c1ccc(-c2ccccc2)cc1` (stereo partly specified) here?
**A.** 0.389

**Q.** For `Cc1ccc(N2C(=O)c3ccccc3[C@@H](C(=O)NCc3ccccc3)[C@@H]2c2ccc(CO)cc2)nc1`, which composite z-score is on record?
**A.** -0.361

**Q.** With `CCCC[C@@H]1C[C@H]1[C@@H](NC(=O)c1ccccc1)c1ccccc1C(F)(F)F` as the compound, how does the composite z-score read?
**A.** 1.39

**Q.** With `CN1C(=O)C2C=CC(C(O)c3ccc(N(C)C)cc3)N(Nc3ccc([N+](=O)[O-])cc3[N+](=O)[O-])C2C1=O` (stereo unspecified) as the compound, how does the composite z-score read?
**A.** 1.7

**Q.** For `O=C1C2C=CC(C(O)C#Cc3ccccc3)N(Nc3ccccc3)C2C(=O)N1c1ccccc1` (stereo unspecified), which composite z-score is on record?
**A.** 0.839

**Q.** Which composite z-score does the source give for `Cc1ccc(S[C@]2(C(=O)NCCN3CCOCC3)CC(=O)N(C3Cc4ccccc4C3)[C@@H]2c2ccc(CO)cc2I)cc1` here?
**A.** 0.79

**Q.** For `O=C1O[C@@H](c2ccccc2)[C@@H](c2ccccc2)N2[C@@H](c3ccc(O)cc3)[C@]3(C(=O)Nc4ccccc43)[C@@H](C(=O)N3CCN(c4ncccn4)CC3)[C@H]12`, which composite z-score is on record?
**A.** 0.0486

**Q.** Which composite z-score does the source give for `C=CC[C@]1(C(=O)NCC(O)CO)N=C(c2ccc(OCCCO)cc2)O[C@H]1c1ccccc1` (stereo partly specified) here?
**A.** 0.402

**Q.** For `CC[C@@H]1C=C(C(=O)O)[C@H](c2ccccc2)N1S(=O)(=O)c1ccc([N+](=O)[O-])cc1`, which composite z-score is on record?
**A.** -0.321

**Q.** Which composite z-score does the source give for `CN1CCC(CCCO)=CC1C1CC1` (stereo unspecified) here?
**A.** -0.473

**Q.** Which composite z-score does the source give for `C=CC[C@]1(C(=O)N2CCCCC2)N=C(c2ccc(OCCCO)cc2)O[C@H]1c1ccccc1N=[N+]=[N-]` here?
**A.** -0.174

**Q.** For `COc1cccc([C@@H]2[C@@H](C)CC[C@H]3C(=O)N4[C@H](c5cccc(OC)c5)[C@@H](C)CC[C@H]4C(=O)N23)c1`, which composite z-score is on record?
**A.** -0.0611

**Q.** Which composite z-score does the source give for `COCCOC(=O)N1C(=O)[C@@]2(c3cc(C#CC4=CCCCC4)ccc31)[C@H](c1ccc(O)cc1)N1[C@H](c3ccccc3)[C@H](c3ccccc3)OC(=O)[C@H]1[C@@H]2C(=O)N1CCCCCCC1` here?
**A.** 0.512

**Q.** For `C=CCC(OC(C)=O)[C@@H]1[C@@H](N(Cc2cccc3ccccc23)C(=O)c2ccc(C)cc2)c2cc(OCCCO)ccc2N1C(=O)c1ccc(-c2ccccc2)cc1` (stereo partly specified), which composite z-score is on record?
**A.** -0.241

**Q.** Which composite z-score does the source give for `C=CCN1C(=O)[C@]2(O[C@H](CCn3cc(CCO)nn3)[C@@H]([Si](C)(C)c3ccc(OC)cc3)[C@@H]2C)c2cc(NC(=O)c3ccc(OC)cc3)ccc21` here?
**A.** 0.188

**Q.** For `CC(=O)NCCCC[C@@H]1NC(=O)[C@@H]2C[C@H](C(=O)NCCCCCCN(C)C)[C@H](c3ccc(O)cc3)N2C1=O`, which composite z-score is on record?
**A.** 1.01

**Q.** For `CO[C@@H]1COC(=O)[C@H](COCc2ccccc2)NC(=O)CC=C[C@@H](C)[C@H](OC)COC(=O)[C@H](COCc2ccccc2)NC(=O)CC=C[C@H]1C`, which composite z-score is on record?
**A.** -0.349

**Q.** Which composite z-score does the source give for `COCCOC(=O)N1C(=O)[C@@]2(c3ccccc31)[C@H](C(=O)N1CCc3cc(OC)c(OC)cc3C1)[C@H]1C(=O)O[C@H](c3ccccc3)[C@H](c3ccccc3)N1[C@@H]2c1ccccc1OCCO` here?
**A.** 0.185

**Q.** With `C=C(CCCC)/C(=C/C[C@@H](OC(=O)c1ccncc1)c1cccc(OCCO)c1)c1cc(C(=O)OC)ccc1OC` as the compound, how does the composite z-score read?
**A.** -0.452

**Q.** Which composite z-score does the source give for `C#CCCCON=C1C[C@@H](O)[C@@H](O)[C@@H]2[C@@H]3C(=O)N(Cc4ccc5c(c4)OCO5)C(=O)[C@@H]3CC[C@@H]12` here?
**A.** 0.0136
